In PubChem BioAssay (NCI):
About 83,000 compounds went through this panel and 20% of them were active in at least one assay; those are over-represented in the sample as a whole.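 A percent growth of 40 corresponds to 60% growth inhibition; 0 means no net growth; -100 means all cells died. Active threshold: below 10.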 Unmarked numbers belong to inactive results. Activity calls are given as the source filed them.

Tests used:
Assay in all cases: NCI-60 one-dose screen, 48 h (100 = growth as untreated, 0 = no growth, -100 = all killed)
Settings in all cases: 10 µM
BT-549 breast = tested on: BT-549 breast
MDA-MB-435 melanoma = tested on: MDA-MB-435 melanoma
SW-620 colon = tested on: SW-620 colon
MCF7 breast = tested on: MCF7 breast
HCT-116 colon = tested on: HCT-116 colon
HCC-2998 colon = tested on: HCC-2998 colon
KM12 colon = tested on: KM12 colon

Row | Structure (SMILES) | growth (BT-549 breast) | growth (MDA-MB-435 melanoma) | growth (SW-620 colon) | growth (MCF7 breast) | growth (HCT-116 colon) | growth (HCC-2998 colon) | growth (KM12 colon)
1 | COc1cc(Cl)cc(-c2nn(-c3cccc(NC(=O)Nc4ccc(Cl)c(C(F)(F)F)c4)c3)cc2-c2ccncc2)c1 | 9.81% (active) | -16.8% (active) | 12.7% | 2.57% (active) | 3.39% (active) | 18.1% | 9.1% (active)
2 | CC(=O)c1cc(Cl)ccc1O | 105% | 101% | 95.9% | 105% | 102% | 97.4% | 96.2%
3 | CCCCCCCCCCCCCCCCCC(=O)OCCCCCCC | 110% | 94.6% | 97.5% | 107% | 118% | 102% | 97.6%
4 | COc1ccc(-c2nc3ccccn3c2-c2nnc(-c3cc(OC)c(OC)c(OC)c3)o2)cc1 | 42.7% | 96.2% | 74.9% | 63.4% | 32.1% | 85.4% | 65%
5 | O=C1/C(=C/c2ccc(Cl)cc2)SC(=Nc2ccc(Cl)cc2)N1Cc1nc2ccccc2[nH]1 | 104% | 76.3% | 74.9% | 59% | 53.8% | – | 76.7%
6 | CCCCCCCCN(CCCCCCCC)CCCCCCCCCN1CCCc2cc(OC)ccc21 | 94.9% | 104% | 99% | 96% | 75.7% | 93.2% | 104%
7 | COc1cccc(C2C3=C(COC3=O)N(CCO)c3cc(OC)ccc32)c1 (configuration not stated) | 16.9% | -44.7% (active) | 21% | 23% | 10.6% | – | -5.83% (active)
8 | Oc1[nH]c2cc(Cl)ccc2c1/C=c1/ccc2c(c1)N=C(c1cc(F)cc(F)c1)N=2 | 37.5% | -32.5% (active) | 24.8% | 11% | 18.8% | 58% | 13.1%
9 | O=C(c1ccc(Cl)cc1Cl)N1CCOCC1 | 92.3% | 104% | 102% | 97.6% | 93.8% | 106% | 110%
10 | Cc1cc2c(C)c3cc(C)c(N)cc3nc2cc1N | 57.8% | 12% | 4.58% (active) | -4.55% (active) | -9.81% (active) | – | 9.44% (active)
11 | COc1ccc2c(c1)N(CCO)C1=C(C(=O)OC1)C2c1ccc(OC)c(OC)c1 (configuration not stated) | 64.2% | -25.9% (active) | 17.5% | 27.3% | 26.7% | – | 18.7%
12 | Cc1cc(C)c(NC(=O)c2sc3nc4c(cc3c2N)C(=O)CCC4)c(C)c1 | 56.7% | -34.4% (active) | 15.6% | 16.8% | 23.1% | 30.9% | 27.3%
13 | Clc1ccc(Sc2nc(NC3CC3)nc(Sc3ccc(Cl)cc3)n2)cc1 | 104% | 87.8% | 83.3% | 72% | 53.7% | – | 76.6%
14 | COc1ccc2c(c1)N(CCO)C1=C(C(=O)OC1)C2c1ccccc1 (configuration not stated) | 47.2% | -62.9% (active) | 13.9% | 25.4% | 25.9% | – | 17.4%
15 | CCOC(=O)C(=Cc1ccc(Br)cc1)C(=O)OCC | -43.3% (active) | -4.37% (active) | -71.2% (active) | 0.372% (active) | -80.4% (active) | -82.2% (active) | -25.3% (active)
16 | CCCCCCNC(=O)Oc1ccc(/C(=C(/CC)Cc2ccccc2)c2ccc(OCCN3CCCCC3)cc2)cc1 | 97.4% | 89% | 79.1% | 28.8% | 62.8% | 87.3% | 84%
17 | CCCCCCN1CCN(Cc2ccc(N(CC)CC)cc2)C(=O)C1=O | 68.1% | -79.5% (active) | 24% | 17.2% | 34.2% | 52% | 28.5%
18 | O=C1OCC2=C1C(c1cccc(Cl)c1)c1cc3c(cc1N2CCO)OCO3 (configuration not stated) | 59.6% | -46.1% (active) | 21.3% | 23.9% | 19% | – | 8.24% (active)
19 | COc1ccc(-n2c(SCc3cc(OC)c(OC)c(OC)c3)nc3ccc(C)cc3c2=O)cc1 | 71.5% | -4.51% (active) | 49.3% | 24.8% | 35% | – | 35.4%

Row | Structure (SMILES) | growth (BT-549 breast) | growth (MDA-MB-435 melanoma) | growth (SW-620 colon) | growth (MCF7 breast) | growth (HCT-116 colon) | growth (HCC-2998 colon) | growth (KM12 colon)
20 | O=C(CC(NC(=O)OCc1ccccc1)C(=O)OCc1ccccc1)OCc1ccccc1 (configuration not stated) | 112% | 102% | 91.6% | 102% | 97.4% | – | 108%
21 | COc1ccc(-c2cc(-c3cccc(NS(C)(=O)=O)c3)nc(N)c2C#N)cc1 | 40.1% | -55.2% (active) | 27.4% | 16.5% | 17% | -25.7% (active) | 17.6%
22 | COc1ccc(-c2csc(NC(=O)CSc3nc(C)c(-c4ccccc4)n3Nc3ccccc3)n2)cc1 | 63.5% | 56.1% | 70.2% | 41.7% | 36.4% | 78.7% | 41.5%
23 | CC(=O)N(C)c1ccc(Nc2ccc(Nc3ccc(N(C)C(C)=O)cc3)c3c2C(=O)c2ccccc2C3=O)cc1 | 84.4% | 101% | 84.1% | 52% | 73.5% | 89.6% | 71.1%
24 | COc1cc(/C=C2\CCCC3=C2N=C2SC=NN2C3c2cc(OC)c(OC)c(OC)c2)cc(OC)c1OC (configuration not stated) | 37.9% | -13.2% (active) | 18.5% | 27.4% | -23.5% (active) | 4.77% (active) | -23.5% (active)
25 | COc1cc(C(=O)/C=C/c2cc(-c3cc(OC)c(OC)c(OC)c3)n[nH]2)cc(OC)c1OC | -79% (active) | -51.8% (active) | -71.8% (active) | 3.65% (active) | -93.6% (active) | – | -77.7% (active)
26 | COc1ccc(-c2nn(-c3cccc(NC(=O)Nc4cc(C(F)(F)F)cc(C(F)(F)F)c4)c3)cc2-c2ccncc2)cc1Cl | -1.8% (active) | -42.8% (active) | 10.9% | 0.561% (active) | -22% (active) | – | -2.5% (active)
27 | CC1(C)OC2=C(CC1Br)C(=O)C(=O)c1ccccc12 (configuration not stated) | -99.2% (active) | -87.4% (active) | -81.5% (active) | -66.3% (active) | -57% (active) | – | -93% (active)
28 | COc1cc(-c2nn3c(/C=C4/C(=O)Nc5ccccc54)c(-c4ccc(C)cc4)nc3s2)cc(OC)c1OC | 22.8% | 33.6% | 54.8% | 39.4% | 24% | – | 51%
29 | CC(=O)C1CCC2C3CC(F)C4=CC(=O)CCC4(C)C3C(O)CC12C (configuration not stated) | 91.2% | 102% | 109% | 94.5% | 89.9% | 105% | 111%
30 | COc1cccc(NC(=O)c2sc3nc4c(cc3c2N)C(O)CCC4)c1 (configuration not stated) | 44.4% | -32.5% (active) | 23.8% | 15.5% | 12.3% | – | 16.7%
31 | Nc1nc(N)c(NC(=O)CNc2ccc(C(=O)O)cc2)c(N)n1 | 116% | 105% | 105% | 91.3% | 113% | 107% | 114%
32 | O=[N+]([O-])c1ccc(Oc2cccnc2)c([N+](=O)[O-])c1 | 72.3% | 26.9% | 1.5% (active) | 46.7% | 8.43% (active) | – | 56.8%
33 | O=C1OCC2=C1C(c1cccc(Br)c1)c1cc3c(cc1N2CCO)CCC3 (configuration not stated) | 15.7% | -40% (active) | 17.5% | 21.4% | 6.12% (active) | – | -47.5% (active)
34 | Nc1ncn([C@@H]2O[C@H](CO)[C@@H](O)[C@H]2O)c(=O)n1 | 16.3% | 16.6% | 35.6% | 23.5% | -31.5% (active) | 11.7% | 16.6%
35 | CN(C)CCCn1c(=O)c2ccccc2c2cnc3[nH]ccc3c21 | 34.1% | 11.9% | 5.02% (active) | 1.25% (active) | 2.85% (active) | – | 9.58% (active)
36 | CN(Cc1ccccc1)Cc1ccc([N+](=O)[O-])cc1I | 87.7% | 102% | 89% | 91.6% | 84% | 106% | 93.2%
37 | O=C(NC(Cc1ccc(O)cc1)C(=O)N=Nc1c(O)[nH]c2ccccc12)c1ccccc1 (configuration not stated) | 102% | 103% | 96.4% | 103% | 99.3% | – | 99.2%
38 | c1ccc(C(NC2CC3CCC2C3)c2ccccc2)cc1 (configuration not stated) | 78.4% | 91.6% | 106% | 98.4% | 89.9% | – | 95%
